ERa SRC1 inh: ERα–SRC-1 coactivator interaction inhibitors, primary screen, biochemical, TR-FRET, ERα LBD, estradiol-bound | Estrogen receptor (Homo sapiens), P03372 | TR-FRET ER-alpha LBD / SRC-1 peptide | inhibition, % at 25.6 µM | hit rate 1.7% among 86,000; in the data active = inhibition above about 50%
PLK1 inh: human PLK1 kinase inhibitors, primary screen, biochemical, TR-FRET; Serine/threonine-protein kinase PLK1 (Homo sapiens), P53350; recombinant PLK1 kinase, TR-FRET peptide phosphorylation; inhibition, % at 10 µM; hit rate 0.53% among 97,000; AID 619, 2007;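 active = inhibition of 50% or more in the single-concentration screen; inactive = inhibition below 50%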
Target sequence (P53350 whole entry, looked up): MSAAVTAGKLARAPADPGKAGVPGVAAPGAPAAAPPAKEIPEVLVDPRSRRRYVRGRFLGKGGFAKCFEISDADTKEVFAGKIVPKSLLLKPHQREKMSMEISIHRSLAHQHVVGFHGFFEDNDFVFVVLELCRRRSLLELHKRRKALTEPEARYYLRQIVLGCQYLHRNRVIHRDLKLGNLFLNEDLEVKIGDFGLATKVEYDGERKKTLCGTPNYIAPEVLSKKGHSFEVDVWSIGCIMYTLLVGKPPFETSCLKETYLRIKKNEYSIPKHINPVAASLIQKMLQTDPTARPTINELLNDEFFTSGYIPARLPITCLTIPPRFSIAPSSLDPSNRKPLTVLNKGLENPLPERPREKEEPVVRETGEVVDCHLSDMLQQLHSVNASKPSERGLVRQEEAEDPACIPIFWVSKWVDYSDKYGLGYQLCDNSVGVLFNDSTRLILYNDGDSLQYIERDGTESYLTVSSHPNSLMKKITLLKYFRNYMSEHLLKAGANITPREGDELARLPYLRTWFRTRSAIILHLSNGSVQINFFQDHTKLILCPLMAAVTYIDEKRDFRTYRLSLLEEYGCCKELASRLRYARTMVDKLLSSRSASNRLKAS
PLK1 PBD inh: Plk1 polo box domain binding inhibitors, primary screen, biochemical, fluorescence polarization. Plk1 PBD phosphopeptide binding. Serine/threonine-protein kinase PLK1 (Homo sapiens), P53350. hit rate 0.13% among 97,000. inhibition, %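 (tested at about 20 µM)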. AID 693, 2007; in the data active = inhibition above about 34%, passing the limit was not always enough
Smad3 inh: Smad3/FoxH1 peptide binding inhibitors, primary screen, biochemical, TR-FRET. TR-FRET Smad3/Dy647-FoxH1 peptide binding, europium anti-His. inhibition, % at 25 µM. hit rate 0.29% among 88,000. AID 630, 2007;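 active = compounds that reduce the energy-transfer binding signal between the protein and its labelled peptide by more than half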
ERa coact pot: enhancers of ERα–SRC-1 coactivator binding, primary screen, biochemical, TR-FRET, ERα LBD, low estradiol. Estrogen receptor (Homo sapiens), P03372. TR-FRET ERalpha-LBD/SRC-Cy5 coactivator binding, 2 h; 100 = basal binding, no effect. coactivator binding (% of control), % at 25.6 µM. hit rate 1.3% among 86,000. AID 639, 2007; in the data active = activity above about 200%;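 note: binding measured in presence of low estradiol as agonist stimulus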
ERb coact inh: inhibitors of ERβ-SRC1 coactivator interaction, primary screen, biochemical, TR-FRET, ERβ LBD, SRC-1 peptide; TR-FRET ER-beta LBD / SRC1-Cy5 peptide binding; receptor agonist-loaded with 1 µM estradiol; Estrogen receptor beta (Homo sapiens), Q92731; inhibition, % at 25.6 µM; hit rate 1.3% among 86,000; AID 633, 2007;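 active = compounds whose percent inhibition of the receptor-coactivator binding signal exceeds about 50% in the single-dose screen, limit read from the data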
PLK1 confirm: PLK1 kinase activity inhibitors, confirmation, biochemical, TR-FRET, duplicate runs | shares compounds with PLK1 inh | recombinant PLK1 kinase, TR-FRET peptide phosphorylation | inhibition, % at 10 µM | hit rate 20% among 210;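 active = inhibition at or above 50% in each of two repeat confirmation tests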
TR-FRET interf: compound interference with Plk1 assay readout, artefact control for Plk1 kinase inhibitor project, biochemical, TR-FRET, compound added post-reaction. inhibition (interference), % at 10 µM. shares compounds with PLK1 inh. 210 tested, under 10 active;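 active = both duplicate runs show 50% or greater inhibition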
Of the large screens only hits and unclear results are named; the others gave an inactive call (follow-up assays come after a bar, where shown); [ ] = another dose, or the depositor's remark. Hits are enriched below; roughly 3.3% of the tested compounds scored in any of these assays.

N=C(N)SCCc1ccccn1	none (no result: ERa SRC1 inh, PLK1 inh, PLK1 PBD inh, ERa coact pot, ERb coact inh)
COc1ccc(-c2noc(CSc3nc(-c4ccccc4)cc(=O)[nH]3)n2)cc1	ERa coact pot 241.6[fluorescence artefact?]
O=C(/C=C/c1ccc(OCCCF)cc1)NCc1ccc(Cl)cc1	none (no result: ERa SRC1 inh, Smad3 inh, ERa coact pot, ERb coact inh)
O=C(CSc1ccc2nnc(-c3ccc(Cl)cc3)n2n1)N1CCN(c2ccccc2)CC1	none (no result: PLK1 inh, PLK1 PBD inh)
Cc1cc(C(=O)Nc2sc3c(c2C#N)CCCC3)no1	none (no result: PLK1 inh, PLK1 PBD inh)
O=C1c2ccccc2C(Nc2ccc3c(c2)OCCO3)N1Cc1ccc2c(c1)OCO2 (stereo not given)	none
COC(=O)c1[nH]c2ccc(Cl)cc2c1NC(=O)CN1CCC(C(N)=O)CC1	PLK1 inh 72 | PLK1 confirm inactive | TR-FRET interf inactive
Cc1ccc2cc(C3C(C#N)=C(N)Oc4c3ccc3cccnc43)c(=O)[nH]c2c1 (stereo not given)	none
Cc1cc(C(=O)Nc2sc3c(c2C#N)CCC3)no1	ERa SRC1 inh 53[fluorescence artefact?], ERb coact inh 64
CCCc1[nH]nc2c1C(c1ccc(O)c(OC)c1)C(C#N)=C(N)O2 (stereo not given)	PLK1 inh 109 | PLK1 confirm inactive | TR-FRET interf inactive
NNc1ncnc2c1cnn2-c1ccccc1	PLK1 inh 75 | PLK1 confirm 68 | TR-FRET interf inactive
CC1=C(C#N)C(Nc2ccc(Cl)cn2)(C(F)(F)F)C(=O)N1 (stereo not given)	none
COCCn1c(SCc2cccnc2)nnc1-c1c[nH]c2ccccc12	PLK1 inh 75 | PLK1 confirm inactive | TR-FRET interf inactive
COc1ccc(/C(O)=C2\C(=O)C(=O)N(Cc3ccco3)C2c2cc(OC)ccc2OC)cc1 (stereo not given)	none
Cc1cc(C)c(NC(=O)c2ccc(S(=O)(=O)N3CCOCC3)cc2)c(C)c1	PLK1 inh 72 | PLK1 confirm inactive | TR-FRET interf inactive
Cc1ccc(-c2nn3c(C)nnc3s2)cc1NC(=O)c1ccc(Br)o1	none
CC(CS(=O)(=O)c1ccc2ccccc2c1)N1CCN(C2CCCCC2)CC1 (stereo not given)	none
COc1ccc(OCCCC(=O)NC(C)c2ccccc2)cc1 (stereo not given)	none
OCCN1CCN(c2ncnc3ccc(Br)cc23)CC1	PLK1 inh 79 | PLK1 confirm inactive | TR-FRET interf inactive
COc1ccc(-c2cc(C(F)(F)F)nc(SCC(=O)Nc3sc4c(c3C#N)CCC4)n2)cc1	none (no result: ERa SRC1 inh, Smad3 inh, ERa coact pot, ERb coact inh)
COC(=O)C(c1cc(OC)c(O)c(OC)c1)(N1CCNC(C)C1)C(F)(F)F (stereo not given)	none (no result: PLK1 inh, PLK1 PBD inh)
Cc1c(NC(=O)C(C)N2C(=O)C3C4C=CC(C4)C3C2=O)c(=O)n(-c2ccccc2)n1C (stereo not given)	PLK1 inh 71 | PLK1 confirm inactive | TR-FRET interf inactive
CC(=O)Nc1ccc(C(=O)CSc2ncn(-c3ccccc3)n2)cc1	PLK1 inh 84 | PLK1 confirm inactive | TR-FRET interf inactive
CC1(c2ccccc2)NC(=O)N(CC(=O)Nc2ccc3c(c2)OCO3)C1=O (stereo not given)	PLK1 inh 91 (no result: ERa SRC1 inh, Smad3 inh, ERa coact pot, ERb coact inh) | PLK1 confirm inactive | TR-FRET interf inactive
O=C(CSc1ncnc2c1cnn2Cc1ccccc1)Nc1ccc2c(c1)OCCO2	none
COCCn1c(SCC(=O)Nc2cc(C)on2)nnc1-c1c[nH]c2ccccc12	PLK1 inh 71 | PLK1 confirm inactive | TR-FRET interf inactive
Cc1ccc(CC2CC(=O)N(c3cc(C)on3)C2=O)cc1 (stereo not given)	PLK1 inh 70, ERa coact pot 201[fluorescence artefact?] | PLK1 confirm inactive | TR-FRET interf inactive
O=c1ccc2cc3c([nH]c4ccc(Br)cc43)oc-2c1O	ERa SRC1 inh 72[fluorescence artefact?], PLK1 inh 71, ERb coact inh 74[fluorescence artefact?] | PLK1 confirm inactive | TR-FRET interf inactive
COC(=O)c1cc(=O)[nH]c(=O)[nH]1	none (no result: ERa SRC1 inh, PLK1 inh, PLK1 PBD inh, ERa coact pot, ERb coact inh)
C=CCSc1nc(-c2ccccc2)c2cc(Cl)ccc2n1	PLK1 inh 78 (no result: ERa SRC1 inh, Smad3 inh, ERa coact pot, ERb coact inh) | PLK1 confirm inactive | TR-FRET interf inactive
CCOC(=O)CNC(c1ccccc1)c1cc(Br)ccc1NC(=O)OCC (stereo not given)	PLK1 inh 93 (no result: ERa SRC1 inh, Smad3 inh, ERa coact pot, ERb coact inh) | PLK1 confirm inactive | TR-FRET interf inactive
Cc1c(NC(=O)c2ccc(Br)o2)c(=O)n(-c2ccccc2)n1C	none
CCOC(=O)c1c(C)n(C)c2ccc(OCC(O)CN3CCN(C)CC3)cc12 (stereo not given)	PLK1 inh 75 | PLK1 confirm inactive | TR-FRET interf inactive
Cn1c(=O)c2c(SCc3cccnc3)nc(CC(C)(C)C)nc2n(C)c1=O	PLK1 inh 73 | PLK1 confirm inactive | TR-FRET interf inactive
COc1ccc(S(=O)(=O)Cc2ccc(C(=O)N3CCN(c4cccc(C)c4)C(C)C3)o2)cc1 (stereo not given)	PLK1 inh 73 | PLK1 confirm inactive | TR-FRET interf inactive
CCCCn1c(SCC(=O)NCc2ccco2)nc2c(sc3ccccc32)c1=O	none
CCc1nc2n[nH]c(N)c2c2c1CSC(C)(C)C2	PLK1 inh 77 (no result: ERa SRC1 inh, Smad3 inh, ERa coact pot, ERb coact inh) | PLK1 confirm 72 | TR-FRET interf inactive
Cc1nnc2sc(-c3cccc(NC(=O)c4ccc(-c5cccc(Cl)c5)o4)c3)nn12	none
Cc1cc(C)c2nc(SCC(=O)N3CCCCC3)c(C#N)cc2c1	none
Cn1nnnc1SCC(=O)Nc1ccc(N2CCOCC2)cc1	PLK1 inh 75 | PLK1 confirm inactive | TR-FRET interf inactive
COc1ccc(-c2noc(CSc3nc(N)c(-c4ccccc4)c(=O)[nH]3)n2)cc1OC	none
Cc1ccc2c(c1)C(c1ccccc1)N(C(=O)C(C)C)CC(=O)N2 (stereo not given)	PLK1 inh 71 | PLK1 confirm inactive | TR-FRET interf inactive
COc1ccc(Cl)cc1NC(=O)Cn1c(=O)n2nc(C)nc2c2ccccc21	PLK1 inh 78 | PLK1 confirm inactive | TR-FRET interf inactive
Cc1ccc(C(=O)NCc2nnc(SCC(=O)Nc3sc4c(c3C#N)CCCC4)n2C)cc1	none
COc1ccc(Cc2ccccc2C(=O)O)c2ccccc12	none (no result: ERa SRC1 inh, PLK1 inh, PLK1 PBD inh, ERa coact pot, ERb coact inh)
CCN1CCN(C(=O)C2CCN(Cc3nc(-c4ccc(Cl)cc4)oc3C)CC2)CC1	none (no result: PLK1 inh, PLK1 PBD inh)
O=C(CSc1nc(-c2ccccc2)nc2ccccc12)Nc1nccs1	none (no result: ERa SRC1 inh, Smad3 inh, ERa coact pot, ERb coact inh)
